Compounds without any hit were thinned out: in the full panel of roughly 83,000, 20% have a hit.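 Step 1: grow cells in 96-well plates. Step 2: add test compound at a single concentration. Step 3: incubate 48 h. Step 4: record percent growth.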 Active and inactive are the calls of the source. How the source made its calls: active means growth percent below 10; inactive means the rest.
Tests used:
Assay in all cases: NCI-60 one-dose screen, 48 h (100 = growth as untreated, 0 = no growth, -100 = all killed)
Settings in all cases: 10 µM
[1] = test system: DU-145 prostate
[2] = test system: K-562 leukemia
[3] = test system: MALME-3M melanoma
[4] = test system: MDA-MB-231 breast
[5] = test system: RXF 393 renal
[6] = test system: SF-268 CNS
[7] = test system: SF-295 CNS
[8] = test system: SF-539 CNS
[9] = test system: UACC-257 melanoma
[10] = test system: M14 melanoma
[11] = test system: HCT-15 colon
[12] = test system: HT29 colon
[13] = test system: SNB-75 CNS
[14] = test system: U251 CNS
[15] = test system: SK-MEL-5 melanoma
[16] = test system: UACC-62 melanoma
[17] = test system: LOX IMVI melanoma
[18] = test system: SK-MEL-28 melanoma
[19] = test system: SNB-19 CNS
[20] = test system: PC-3 prostate

Measured: growth

Cc1nc2ccc(-n3c(-c4ccc(Cl)cc4)nc4ccccc4c3=O)cc2n1Cc1ccccc1
inactive: [1] 95.2% | [2] 85.6% | [3] 89.4% | [4] 88.1% | [5] 104% | [6] 92.4% | [7] 90.2% | [8] 96.8% | [9] 78.2% | [10] 95.1% | [11] 77% | [12] 95.6% | [13] 95.9% | [14] 89.1% | [15] 66.7% | [16] 78.4% | [17] 91.9% | [18] 107%

Cc1ccc(/C=C2\CN(Cc3cn(CCNc4ccnc5cc(Cl)ccc45)nn3)C/C(=C\c3ccc(C)cc3)C2=O)cc1
active: [1] -98.5% | [2] -14.7% | [3] -14.9% | [4] -27.6% | [5] -89% | [6] -70.7% | [7] -58.8% | [8] -51.9% | [9] -41.1% | [10] -41.7% | [11] -29.4% | [12] -45.1% | [19] -29.8% | [20] -32.4% | [15] -90.5% | [16] -58.4% | [17] -82.9% | [18] -83.5%

COc1cc(-c2nc3ccccc3[nH]2)ccc1OCC(=O)N=Nc1c(O)[nH]c2ccccc12
inactive: [1] 99.7% | [2] 17.5% | [3] 54.6% | [4] 88.8% | [5] 106% | [6] 94.1% | [7] 95.9% | [8] 97.8% | [9] 105% | [10] 83.3% | [11] 99.4% | [12] 91.5% | [13] 98.1% | [14] 32.1% | [15] 68.9% | [16] 94.9% | [18] 101%

FC(F)(F)c1ccc(-c2cnc(Cl)nc2NCc2cc(C(F)(F)F)cc(C(F)(F)F)c2)cc1
inactive: [1] 18.8% | [2] 16.3% | [3] 33.6% | [5] 23.3% | [6] 25.3% | [8] 33.1% | [9] 38.2% | [10] 41% | [12] 21.3% | [13] 27.2% | [14] 10.7% | [15] 77.3% | [18] 46%
active: [4] -28.6% | [7] -18.8% | [11] 8.09% | [20] 4.94% | [16] 6.65%

O=C(N/N=c1/ccoc2cccnc12)N1CCN(c2ncccn2)CC1
inactive: [1] 50.5% | [3] 55.5% | [4] 40% | [5] 66.8% | [6] 37.3% | [7] 15.9% | [8] 45.3% | [10] 14.5% | [11] 24.9% | [12] 34.6% | [19] 35% | [14] 17.9% | [20] 26.2% | [17] 18.1% | [18] 48.4%
active: [2] 9.99% | [9] 5.91% | [15] -36.8% | [16] 7.9%

Cc1nn2c(/C=C3/C(=O)Nc4ccc(Cl)cc43)c(-c3ccccc3)nc2s1
active: [3] -2.37% | [4] 8.13% | [5] 7.51%
inactive: [1] 31.9% | [2] 56.7% | [6] 30.4% | [7] 70.1% | [8] 38.1% | [9] 62.3% | [10] 55.4% | [11] 57.1% | [12] 35.1% | [19] 82.4% | [14] 34.8% | [20] 32.3% | [16] 39.3% | [17] 45.3% | [18] 29.2%

CC(C)/C=N/NC(N)=S
inactive: [1] 95.3% | [2] 47.3% | [3] 80.3% | [4] 86.2% | [5] 106% | [6] 99.9% | [7] 90.5% | [8] 102% | [9] 40.5% | [10] 84.4% | [11] 90.6% | [12] 62.2% | [19] 98.3% | [14] 80.8% | [15] 97.2% | [16] 97.3% | [17] 96% | [18] 99.2%

COc1ccc(/C=C2\SC(=S)N(CCCN3CCOCC3)C2=O)c(OC)c1
inactive: [1] 100% | [2] 83.8% | [3] 118% | [4] 96.9% | [5] 108% | [6] 104% | [7] 107% | [8] 104% | [9] 102% | [10] 95.6% | [11] 91.9% | [12] 96.2% | [13] 99.4% | [14] 97.3% | [20] 93.2% | [16] 90.8% | [17] 97.8% | [18] 106%

Cc1cc(/C=C2\SC(=Nc3ccccc3)N(C3CCCC3)C2=O)c(C)n1-c1ccc(Cl)cc1
active: [1] -79.1% | [2] -22.8% | [3] -72.8% | [4] -53% | [5] -90.2% | [6] -47.5% | [7] -70.3% | [8] -70.8% | [9] -70.8% | [10] -69.9% | [11] -28.2% | [12] -65.8% | [19] -65.8% | [14] -91.1% | [20] -63.4% | [15] -97.9% | [16] -56.3% | [17] -72.7% | [18] -69.8%
